# Screens: PubChem BioAssay, National Center for Advancing Translational Sciences (NCATS)
# Rows were chosen to be rich in hits. Some 2.1% of all compounds tested hit in one or more screens of this group.
# Abeta yeast res: compounds reversing amyloid beta toxicity in yeast | yeast expressing A-beta42, growth rescue, OD600, 48 h; response scale: 0% DMSO, 100% iron-clioquinol control | Potency, µM (series often up to 46.1 µM), actives largely listed as activators | 410,000 tested, 0.063% active | AID 1347071; further: nearly all actives have a fitted effect of over 55% in size
#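 Yeast growth medium received pinned compounds, then yeast cells expressing toxic A-beta were added; plates incubated at 30 C for 48 hr. Growth read as absorbance at 600 nm, normalized to DMSO and equimolar FeCl3 plus clioquinol controls.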
# aSyn yeast inh: alpha-synuclein toxicity inhibition in yeast; Yeast expressing alpha-synuclein, growth rescue, BacTiter-Glo, 24 h; Potency, µM (doses to about 46.1 µM), for inactives: top-dose growth rescue (activation), most hits filed as activators; 370,000 tested, 0.14% active; further: % of control where 0% means no effect; nearly all actives have a fitted effect of over 65% in size
#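 Galactose-induced alpha-syn yeast (OD600=0.02, raffinose-pregrown) + pinned cpd, 24 hr, 30 deg C; growth by BacTiter-Glo luminescence. Growth restoration scores as activation.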
# FUS suppressor: suppressors of FUS proteinopathy in yeast; S. cerevisiae FUS-expressing, growth rescue, OD600, 24 h; Potency, µM (highest dose often 76.6 µM), actives largely listed as activators; 390,000 tested, 0.24% active; AID 1347120;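 further: plate controls were DMSO vehicle for no effect and reference control for full effect; nearly all actives have a fitted effect of over 55% in size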
#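 Quantitative HTS measuring growth restoration of FUS-toxic yeast. Galactose-induced cells (OD 0.005) were exposed 24hr at 30C to compounds at several concentrations, then absorbance at 600 nm was recorded.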
# TDP-43 yeast inh: TDP-43 toxicity inhibition in yeast; 410,000 tested, 1.8% active; TDP-43 expressing yeast growth rescue, BacTiter-Glo, 24 h; Potency, µM (series often up to 46.1 µM), for inactives: top-dose growth rescue (activation), hits mostly activators; AID 652104; further: % of control where 0% means no effect; nearly all actives have a fitted effect of over 50% in size
#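 Cell-based yeast growth screen: TDP-43 expression induced in galactose, inoculum OD600=0.02 after raffinose pregrowth to mid-log. Read-out BacTiter-Glo luminescence at 24 hr, 30 deg C; inhibition of toxicity seen as signal increase.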
# * = called active by the depositor; i = inactive; ? = inconclusive; / = no result given; ! = a repeat was not active; [ ] = another dose, or the depositor's remark. The call rests on the fitted dose curve; in most records, active means well fitted curve in the direction sought with a large enough effect; inconclusive means small, poorly fitted or top-dose-only effect, or another doubt; inactive means no such curve, though single readings can be large; an effect the other way counts as inactive or inconclusive. Potency means the concentration at half of the fitted maximal effect.
SMILES,Abeta yeast res,aSyn yeast inh,FUS suppressor,TDP-43 yeast inh
Cc1cccc2sc(N(Cc3cccnc3)C(=O)CCc3ccccc3)nc12,i,/,?,?
COC(=O)c1cc2oc3ccccc3c2n1Cc1ccc(C)cc1,i,/,i,8%
COc1ccc(Nc2nc(-c3ccc(OC)cc3)cs2)cc1,i,-2%,i,4%
COc1ccc(-n2nc(C(=O)NCC(=O)NCC3COc4ccccc4O3)c3ccccc3c2=O)cc1OC (stereo unspecified),i,0%,18µM*,-2%
Cc1ccc(-c2nc3sc(CCNC(=O)c4ccc(Br)o4)c(C)n3n2)cc1,i,/,?,18µM*
O=C(NCc1ccccc1)C1Cc2c(-c3ccc(Cl)cc3)ccnc2O1 (stereo unspecified),i,?,i,20µM*
O/N=C\c1ccc(-c2ccccc2)o1,i,-6%,/,8.9µM*
Cc1ccc(N2C(=O)C(c3c(C)[nH]n(-c4ccccc4)c3=O)(C(F)(F)F)C3=C2CC(C)(C)CC3=O)cc1 (stereo unspecified),i,-11%,i,21%
COc1ccc(C)cc1NC(=O)N1CCC(CN2CCOCC2)CC1,i,/,i,10%
S=C(NCc1ccc(Cl)cc1)OC1CCC12CCC(c1ccccc1)CC2 (stereo unspecified),/,/,i,/
Cc1c(C(=O)NCc2cccnc2)oc2ccc(S(=O)(=O)N3CCC4(CC3)OCCO4)cc12,i,?,i,0%
COc1ccc(-c2nnc(SC(C)C(=O)O)o2)cc1 (stereo unspecified),i,3%,i,2%
COc1ccc(-c2cc(C(=O)N3CCN(c4ncccn4)CC3)c3ccccc3n2)cc1,i,-12%,i,13µM*
CCN(C(=O)C(NS(=O)(=O)c1ccc(Br)s1)c1ccccc1)c1ccc(C)c(C)c1 (stereo unspecified),i,/,i,7%
Cc1nc2ccc(S(=O)(=O)NCC(=O)NCc3ccc(F)cc3)cc2s1,/,/,i,/
CCOC(=O)/C=C/C(=O)OCC(=O)Nc1ccc([N+](=O)[O-])cc1,/,-21%,i,14µM*
Cc1nc2ccc(C(=O)Nc3ccccc3Cl)cc2s1,i,0%,i,11µM*
Cc1nc2n(c(=O)c1CCN1CCC(c3noc4cc(F)ccc34)CC1)CCC[C@H]2O,/,0%,/,/
O=C(OC12CCCN(C1)/C(=C/c1ccc(Cl)cc1)C2)c1ccccc1 (stereo unspecified),/,/,i,/
O=[N+]([O-])c1ccc(Nc2ccccc2)c2nonc12,i,5%,i,-5%
COc1ccc(C(=O)Nc2ccc3c(c2)C(=O)N(C)[C@H]2CC[C@H](CC(=O)NCC4CC4)O[C@@H]2CO3)cc1,/,/,i,/
CCCCCCCNC1=CC(=O)CC(c2ccccc2)C1 (stereo unspecified),i,17%,i,20µM*
CN(C1=C(NC(=O)c2ccc(Cl)cc2)C(=O)c2ccccc2C1=O)c1ccccc1,i,-5%,/,35µM*
O=C(Nc1ccccc1)c1ccc(-c2ccc(Br)cc2)o1,i,-21%,i,13µM*
CCn1c(/C=C\c2ccccc2C)nc2ccccc2c1=O,i,-5%,i,22µM*
SMILES,Abeta yeast res,aSyn yeast inh,FUS suppressor,TDP-43 yeast inh
COc1cc2oc3ccccc3c(=O)c2cc1OC,i,?,i,16µM*
O=C(Nc1ccno1)Nc1ccc(Cl)cc1Cl,i,-12%,i,14µM*
COc1ccc2[nH]c3c(c2c1)CCN1C(=O)C(CC(=O)NCCC2=CCCCC2)C[C@H](C(=O)N(C(C)C)C(C)C)[C@@]31C (stereo partly specified),i,-5%,?,?
COc1cc2c(NC3CCN(C)CC3)nc(N3CCCN(C)CC3)nc2cc1O,/,2%,/,/
Cc1cccc(/C=N/Nc2nncc3ccccc23)c1,i,-8%,i,-16%
COc1cccc(-c2noc(-c3cccnc3)n2)c1,i,-7%,i,19%
O=C1C(=Cc2cccc(Cl)c2)CCc2ccccc21,i,-22%,i,20µM*
COC(=O)c1cc(-c2cc(F)cc(OC)c2)c(=O)n2c1CCC2,/,/,i,/
Cc1ccc(C(=O)Oc2oc(-c3ccco3)nc2C=Nc2ccc(Cl)cc2)cc1,i,2%,/,6.3µM*
O=C(O)c1cccnc1C(=O)N1CCc2c([nH]c3ccccc23)C1C(F)(F)F (stereo unspecified),i,-1%,i,-7%
C=CCOc1ccc2c(c1)C(=NO)c1cc(OCC=C)ccc1-2,i,-19%,i,0%
COc1cccc(-c2nc(NCc3cccnc3)c3ccccc3n2)c1O,i,2%,i,4%
CCOc1cccc(-c2cc(C(=O)N3N=C(C)CC3(O)C(F)F)c3ccccc3n2)c1 (stereo unspecified),i,5%,i,18µM*
O=C(Nc1ccccc1)/C(=C/c1ccccc1)c1ccccc1,i,-6%,i,13µM*
COc1ccc(CCNc2cc(C)nc3c(-c4ccccc4)cnn23)cc1OC,i,-8%,?,-18%
Cc1cc(C)c2c(N)c(C(=O)Nc3ccccc3Br)sc2n1,i,-4%,i,12%
Cc1cc(C)c(C)c(S(=O)(=O)ON2C(=O)c3ccccc3C2=O)c1C,i,16%,/,5.6µM*
Cc1cc(C(F)(F)F)n2nc(-c3cnn(C)c3C(F)(F)F)c(Br)c2n1,i,5%,i,13µM*
CCCCNc1c(-c2ccc(SC3CCCCC3)cc2)nc2cnccn12,i,-54%,?,22µM*
COc1ccc(NC(=O)c2cc(-c3cc(F)ccc3OC)n[nH]2)c(OC)c1,i,-17%,i,20µM*
Cc1cc(SCC2=NNC(=O)C2)c(Cl)cc1Cl,i,6%,35µM*,?
Cc1sc2ccccc2[n+]1CCCC[n+]1c(C)sc2ccccc21,/,0%,/,/
CCCOc1ccc(-c2nc3ccccc3c(=O)o2)cc1,i,2%,i,10%
O=C(O)c1ccccc1C(=O)OC1CCCC2CCCC21 (stereo unspecified),i,18%,/,22µM*
O=c1c2ccccc2nnn1COc1cccc2ccccc12,i,?,i,13µM*
SMILES,Abeta yeast res,aSyn yeast inh,FUS suppressor,TDP-43 yeast inh
COc1cc(F)c(C2=CC(=O)C[C@H](c3ccc(F)cc3)C2)cc1F,i,9%,i,?
COc1ccccc1Cc1c(-c2ccc(C)cc2)nc2c(C)cc(Br)cn12,i,11%,?,35µM*
N#Cc1c2n(c3c(=O)n(Cc4ccc(Cl)cc4)cnc13)CCCCC2,i[9.22 µM],13%,i,20µM*
Cc1cccc(C(=O)N2CCC(n3nnc4cc(F)ccc43)CC2)c1,i,6%,i,22µM*
CCCNC(=O)c1csc(Nc2cccc3ccccc23)n1,i,-34%,i,32µM*
Cc1onc(C(=O)Nc2cccc(C(F)(F)F)c2)c1[N+](=O)[O-],i,-13%,i,13µM*
O=C(NCc1cccs1)O[C@H]1CC[C@@]23CCCN2C(=O)CCC[C@H]3C1,/,/,i,/
Cn1cnc([N+](=O)[O-])c1NC(C)(C)C,i,-4%,i,2%
CC1Cn2c(C(=O)NCCc3ccc(Cl)cc3)cc3cccc(c32)S1 (stereo unspecified),i,/,i,8%
COc1ccc(OC)c(/C=C/c2ccc3ccccc3[n+]2C)c1,/,-4%,/,/
